Assay outcomes (PubChem BioAssay)
A selection: hits, their analogues and other compounds. The true share with any hit is near 4.8%.
DAX1 inh-1: NR0B1 (DAX1) inhibition | HEK293 Gal4-DAX1 luciferase reporter, luminescence | inhibition, % at 6.75 µM | 0.99% of 340,000 active | AID 504766;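 active = inhibition above the mean over all tested compounds plus 3 SD, cut at about 4.2% in these data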;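 note: inhibition shows as a rise in luminescence from relieved DAX1 repression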
Target sequence (P51843 207-470 limits assumed): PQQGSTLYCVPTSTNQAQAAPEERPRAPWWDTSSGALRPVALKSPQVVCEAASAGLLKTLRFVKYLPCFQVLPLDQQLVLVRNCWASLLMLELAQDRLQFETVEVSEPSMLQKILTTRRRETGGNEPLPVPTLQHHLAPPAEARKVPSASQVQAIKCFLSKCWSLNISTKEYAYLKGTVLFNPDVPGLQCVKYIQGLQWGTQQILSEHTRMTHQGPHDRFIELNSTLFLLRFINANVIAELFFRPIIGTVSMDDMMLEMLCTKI
ssDAF-12 act: activators of S. stercoralis DAF-12 nuclear receptor. 1% of 370,000 active. activation, % at 6.8 µM. HEK293 ssDAF-12/GRIP1 lit1-tk-luc reporter, luminescence; % of 3 µM dafachronic acid response;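 active = activation above the mean over all tested compounds plus 3 SD, cut at about 0.9% in these data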
hcDAF-12 act: activators of H. contortus DAF-12 nuclear receptor | HEK293 hcDAF-12 lit1-tk-luc reporter, luminescence; 0% DMSO, 100% Δ7-dafachronic acid | activation, % at 6.8 µM | 1.4% of 370,000 active | AID 652067;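 active = activation above the mean of all tested compounds plus 3 SD, cut at about 5.5% in these data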
hgDAF12 agonist: agonists of H. glycines DAF-12 nuclear receptor; HEK293 GAL4-hgDAF12 UAS-luciferase reporter, agonist luminescence; normalized to butyrate control; activation, % at 6.8 µM; 1.8% of 370,000 active; AID 687014;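 active = activation above a cutoff set at the mean of all screened compounds plus 3 SD, cut at about 10% in these data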
SMARCA2 act: activators of SMARCA2 function. AID 652017. 1% of 370,000 active. MG213 cells, MMTV-luciferase reporter, dexamethasone, overnight. activation, % at 9.1 µM; in the data active = activation above about 7.8%
DAX1 inh-2: DAX1 (NR0B1) inhibition, primary screen; HEK293T StAR-luciferase reporter, SF-1/DAX-1 repression relief; 1.1% of 370,000 active; AID 652010; inhibition, % at 6.8 µM;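 active = inhibition above the mean over all tested compounds plus 3 SD, cut at about 3.6% in these data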;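 note: higher inhibition means more luminescence from relief of DAX-1 repression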
hgDAF12 conf: hgDAF-12 agonism, confirmation assay. 80% of 3,300 active. shares compounds with hgDAF12 agonist. HEK293 GAL4-hgDAF12 luciferase reporter, agonist mode; percent of butyrate response. activation, % at 6.8 µM;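 active = mean activation over triplicate wells above the hit cutoff derived from the earlier primary screen, cut at about 11% in these data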
LXRb DAF12 ctr: LXR-beta agonism as DAF-12 counter-screen; shares compounds with hgDAF12 agonist; HEK293 Gal4-LXR luciferase reporter, 24 h; activation, % at 6.8 µM; 3,300 tested, under 10 active; AID 743051;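 active = mean activation of the triplicate above a set limit carried over from the primary screen, none filed active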
Each line names hits and unclear results; the compound was inactive in the other large screens (follow-up assays come after a bar, where shown).

COc1ccc(NC(=O)c2ccccc2NC(=O)C2CCCCC2C(=O)O)cc1 (stereo not given)	hgDAF12 agonist 14 | hgDAF12 conf inactive | LXRb DAF12 ctr inactive
CSc1ccccc1C(=O)Nc1ncn[nH]1	none
COc1ccc(C(=O)Nc2nc3ccccc3s2)c(OC)c1	none
CC(=O)NC1C(=O)N=C(SCC(=O)Nc2c(C)cccc2C)NC1=O (stereo not given)	none
O=C(Nc1ccc2oc(-c3ccccc3)nc2c1)c1ccco1	ssDAF-12 act 1.0, hgDAF12 agonist 15 | hgDAF12 conf 12 | LXRb DAF12 ctr inactive
O=c1[nH]c(-c2cccnc2)nc2sc(-c3ccccc3)cc12	none
CCC(=O)Nc1cccc(-c2nc3ccccc3c(=O)o2)c1	none
Oc1cccc(/C=N\Nc2nncc(-c3ccccc3)n2)c1	hgDAF12 agonist 16 | hgDAF12 conf 12 | LXRb DAF12 ctr inactive
CCS(=O)(=O)c1ccc(C=NNc2nc3ccccc3o2)cc1	hgDAF12 agonist 21.1 | hgDAF12 conf 15.0 | LXRb DAF12 ctr inactive
Cc1nc2cc(NC(=O)c3ccc(Cl)cc3)ccc2n1C	hgDAF12 agonist 13.3 | hgDAF12 conf 16.3 | LXRb DAF12 ctr inactive
CC(/C=C/c1ccccc1F)=N\NC(=O)c1ccc(Cl)cc1	none
CCCCCOc1ccc(C(=O)OCC(=O)Nc2cc(C)c(C)cc2[N+](=O)[O-])cc1	none
CCC(CC)c1nnc(NC(=O)C2COc3ccccc3O2)s1 (stereo not given)	hgDAF12 agonist 13.7 | hgDAF12 conf inactive | LXRb DAF12 ctr inactive
CCOc1ccc2nc(NC(=O)CCC(=O)c3cccs3)sc2c1	hgDAF12 agonist 13 | hgDAF12 conf 15 | LXRb DAF12 ctr inactive
Cc1ccc(C2(C)NC(=O)N(CC(=O)Nc3ccc(-c4nc5ccc(C)cc5s4)cc3)C2=O)cc1 (stereo not given)	ssDAF-12 act 1.1, hgDAF12 agonist 23.7 | hgDAF12 conf 11.8 | LXRb DAF12 ctr inactive
O=C(c1ccc(NS(=O)(=O)c2ccc3[nH]c(=O)[nH]c3c2)cc1)N1CCCC(C(F)(F)F)C1 (stereo not given)	none
CC(Sc1nnc(NCc2ccccc2)s1)C(=O)Nc1ccc2c(c1)C(=O)c1ccccc1C2=O (stereo not given)	hgDAF12 agonist 15 | hgDAF12 conf inactive | LXRb DAF12 ctr inactive
O=c1c2ccccc2nc2n1CCC2	none
C=C(C)C1CC=C(C)/C(=N/NC(=O)c2ccoc2C)C1 (stereo not given)	hcDAF-12 act 5.9, hgDAF12 agonist 20, DAX1 inh-2 4.3 | hgDAF12 conf inactive | LXRb DAF12 ctr inactive
O=C(COC(=O)C1CCN(S(=O)(=O)c2cc([N+](=O)[O-])ccc2Cl)CC1)Nc1ncc(Cl)cc1Cl	none
CCC(=O)Nc1ccccc1C(=O)OCC(=O)c1ccccc1	ssDAF-12 act 1.3, hgDAF12 agonist 16, DAX1 inh-2 3.7 | hgDAF12 conf 17 | LXRb DAF12 ctr inactive
COc1cc2c(c(OC)c1OC)-c1ccc(NC(=O)c3ccccc3)c(=O)cc1[C@@H](NC(C)=O)CC2	none
Cc1ccc(C(=O)NCc2ccccc2F)cc1S(=O)(=O)N1CCCC1	none
Nc1cc2nc[nH]c2cc1N	hcDAF-12 act 6.1, hgDAF12 agonist 15 | hgDAF12 conf inactive | LXRb DAF12 ctr inactive
Fc1ccc2nc(C3CCCCN3Cc3nc(CC4CC4)no3)[nH]c2c1 (stereo not given)	none
Cc1nn(-c2ccccc2)c(N)c1N=Nc1ccc2ccccc2c1	hgDAF12 agonist 23 | hgDAF12 conf 18 | LXRb DAF12 ctr inactive
O=C(Nc1nc2c(Br)cccc2s1)c1ccc2c(c1)OCCO2	hgDAF12 agonist 14.7 (no result: DAX1 inh-1, SMARCA2 act, DAX1 inh-2) | hgDAF12 conf inactive | LXRb DAF12 ctr inactive
Cc1ccc(NC(=O)c2ccc3c(c2)OCCO3)cc1C	none
O=C(CSc1ccc(Br)cc1)N1CCN(S(=O)(=O)c2ccccc2)CC1	none
CCn1c(C)nc2cc(C(=O)N/N=C/c3ccccc3C)ccc21	hgDAF12 agonist 14 | hgDAF12 conf 14 | LXRb DAF12 ctr inactive
Cc1ccc(/C=N/NC(=O)c2c[nH]c3ccccc23)s1	none
O=C(Nc1ccc(OCC(=O)N2CCC(Cc3ccccc3)CC2)cc1)c1ccco1	none
COCCCN(C(=O)c1ccco1)c1nc(-c2cc(OC)ccc2OC)cs1	none
COc1ccc(/C=N/Nc2nccnc2Cl)c(OC)c1	hgDAF12 agonist 21 | hgDAF12 conf 13 | LXRb DAF12 ctr inactive
Cc1ccc(Cc2c(-c3ccc(F)cc3)nc3ccc(Br)cn23)cc1	none (no result: DAX1 inh-1)
Cc1ccc(NC(=O)c2[nH]cnc2C(=O)NN)cc1	hgDAF12 agonist 13 | hgDAF12 conf inactive | LXRb DAF12 ctr inactive
O=C(NCc1ccccc1)c1noc2c1CCCCC2	hgDAF12 agonist 15.5 | hgDAF12 conf 13.0 | LXRb DAF12 ctr inactive
Cc1cc(NC(=O)COC(=O)c2cccc(OCc3ccccc3)c2)no1	none
Nc1cc2c(cc1Cl)-c1ccccc1C2=NO	hgDAF12 agonist 16 | hgDAF12 conf inactive | LXRb DAF12 ctr inactive
Cc1ccc(C)c(CSc2nnc(-c3cccnc3)o2)c1	none
Cc1ccc(NC(=O)Nc2cnc3ccccc3c2)cc1	hgDAF12 agonist 15.0, DAX1 inh-2 3.7 | hgDAF12 conf 20.4 | LXRb DAF12 ctr inactive
Fc1ccccc1CSc1nnc(-c2ccccc2)o1	hgDAF12 agonist 18 | hgDAF12 conf 14 | LXRb DAF12 ctr inactive
CC12CCCCC1NS(=O)(=O)OC2 (stereo not given)	none
O=C(Nc1ccc(Br)cn1)c1ccc(Cl)s1	hgDAF12 agonist 15 | hgDAF12 conf 14 | LXRb DAF12 ctr inactive
O=C(Nc1ccnn1C1CCN(C(=O)c2cnsn2)CC1)c1cccc(F)c1	none
COC(=O)c1cn(C(=O)c2ccccc2)c2ccccc12	none
CCc1cccc(NC(=O)CC2Oc3ccccc3NC2=O)c1 (stereo not given)	none
Oc1ccccc1N1CCN(c2ccc3ccccc3n2)CC1	hgDAF12 agonist 16 | hgDAF12 conf 15 | LXRb DAF12 ctr inactive
O=C(CSc1ccccn1)Nc1ccc(Cl)c([N+](=O)[O-])c1	none
O=C(Nc1ccc(N2CCOCC2)c(Cl)c1)c1ccc(Cl)cc1	none
CCC(=O)Nc1ccc2c(c1)C(=O)c1ccccc1C2=O	hcDAF-12 act 6.4, hgDAF12 agonist 13, DAX1 inh-2 3.8 | hgDAF12 conf 16 | LXRb DAF12 ctr inactive
CCOc1ccc(NC(=S)NN2C(C)CCCC2C)cc1 (stereo not given)	none
COC(=O)c1sccc1-c1ccc(C(=O)Nc2ccccc2)o1	hgDAF12 agonist 13 | hgDAF12 conf 13 | LXRb DAF12 ctr inactive
